The source made the active and inactive calls. No rule for the calls is given here.

The results in this text go back to PubChem BioAssay AID2615 (Southern Research Specialized Biocontainment Screening …, 2010).

The experiment can be described thus: SV40 cytopathic effect inhibition and cytotoxicity, confirmation, SV40 T antigen inhibitor project, BSC cells (AID 2615). The note with it: BSC cells SV40 infection; outcome: CPE inhibition; viability: CPE inhibition, viability, at 100 µM, stronger effect = lower value; series mostly up to 200 µM.

On to `Nc1nc2ccc(S(=O)(=O)N3CCCCC3)cc2s1`, for which the outcome was inactive and the viability came to 0.95%.

As for `ClC(Cl)(c1nnnn1-c1ccccc1)c1nnnn1-c1ccccc1`, the viability amounted to 0.34%. `Nc1nc2ccc(C(=O)N3CCOCC3)cc2s1`: the call was inactive and the viability stood at 101%.

On to `ClC(Cl)(c1nnnn1-c1ccc(Br)cc1)c1nnnn1-c1ccc(Br)cc1`, for which the call was inactive and the viability was -0.31%. For `Cc1ccc2c(c1)C1C=CCC1C(C(=O)O)N2` (configuration not stated), in that order: “inactive” and 41.3%. Regarding `COc1ccc(-n2nnnc2C(Cl)(Cl)c2nnnn2-c2ccc(OC)cc2)cc1`, the call was inactive and the viability was 6.3%.

As to `Cc1cc(C)c2c(=O)n(CC(=O)Nc3cccc(Cl)c3C)sc2n1`, the molecule was called inactive and the viability was 2.65%. Consider `Nc1nc2ccc(C(=O)N3CCCCC3)cc2s1`, for which the molecule was classed as inactive and the viability was determined as 103%. Take `CCN(CC)C(=O)c1ccc2nc(N)sc2c1`: the molecule was called inactive and the viability was 87.6%.
